# The whole screen tested about 220,000 compounds, of which about 530 (0.24%) were called active. No stated cut-off is given here; in the data, active means inhibition above about 13%; inconclusive means no clear call, values can overlap the other calls; inactive means below that. The list comes from a sample in which actives are over-represented; it also holds similar structures and randomly drawn compounds. Entries with a potency or affinity are not part of this list.
# Target: Bifunctional protein GlmU (Mycobacterium tuberculosis (strain ATCC 25618 / H37Rv)) (UniProt P9WMN3)
# Assay: inhibition of mycobacterial GlmU enzyme – biochemical, glucosamine-1-phosphate acetyltransferase (AID 1376);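 further: 0% = complete reaction with vehicle and 100% = reaction without substrate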
# Conditions: M. tuberculosis GlmU acetyltransferase enzyme assay; active compounds read high;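 tested at 30 µM in the primary screen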
# Chain of Bifunctional protein GlmU (Mycobacterium tuberculosis (strain ATCC 25618 / H37Rv)) (P9WMN3 whole entry, looked up): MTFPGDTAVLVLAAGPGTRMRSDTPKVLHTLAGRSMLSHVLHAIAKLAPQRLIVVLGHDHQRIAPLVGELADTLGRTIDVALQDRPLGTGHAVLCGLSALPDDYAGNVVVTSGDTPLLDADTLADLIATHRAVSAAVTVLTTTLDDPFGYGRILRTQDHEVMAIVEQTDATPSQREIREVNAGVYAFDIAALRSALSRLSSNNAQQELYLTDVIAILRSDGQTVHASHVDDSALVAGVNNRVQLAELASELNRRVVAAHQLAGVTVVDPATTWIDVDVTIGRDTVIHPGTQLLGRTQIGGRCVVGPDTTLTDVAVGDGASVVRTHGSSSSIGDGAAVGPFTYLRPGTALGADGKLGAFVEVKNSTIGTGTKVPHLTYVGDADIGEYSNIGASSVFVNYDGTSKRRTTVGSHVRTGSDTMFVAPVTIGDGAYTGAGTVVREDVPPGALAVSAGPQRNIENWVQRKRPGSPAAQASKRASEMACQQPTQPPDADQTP
row,SMILES,inhibition
1,O=C1C(Cl)=C(NCCc2ccccc2)C(=O)N1CCc1ccccc1,1.54% (inactive)
2,CC(=O)c1ccc(N2CCN(C(=S)Nc3cc(C)ccc3C)CC2)cc1,-4.28% (inactive)
3,O=C1/C(=C/C=C/c2ccco2)SC(=S)N1c1ccc(O)cc1,7.16% (inactive)
4,Cc1cc(C)n(-c2cc(N3CCN(S(=O)(=O)c4ccc(Cl)cc4)CC3)ccc2[N+](=O)[O-])n1,5.84% (inactive)
5,COc1ccc(C)cc1-n1nnnc1SCC(=O)Nc1cc(C)on1,4.65% (inactive)
6,O=[N+]([O-])c1cc(CN(CCO)CCO)ccc1O,1.38% (inactive)
7,N=C1/C(=C/c2ccc(-c3cccc(C(=O)O)c3)o2)C(=O)N=C2SC=C(c3ccccc3)N12,53.6% (active)
8,CCOC(=O)N1CCC(NC(=O)c2cccn3c(=O)c4cc(Br)ccc4nc23)CC1,3.26% (inactive)
9,O=C1NN(c2ccc(Cl)cc2)C(=O)/C1=C\c1ccc(-c2cccc(C(=O)O)c2)o1,30.9% (active)
10,COc1ccc(C2CC(c3ccccc3)=NN2C(=O)c2cccs2)cc1 (stereo unspecified),0.55% (inactive)
11,O=C(O)c1cc(-c2ccc(/C=C3/SC(=S)N(Cc4ccccc4)C3=O)o2)ccc1Cl,17% (inactive)
12,O=C(O)c1cc(-c2ccc(/C=C3\NC(=O)N(c4ccccc4)C3=O)o2)ccc1Cl,13.6% (active)
13,Cc1ccc2nc3c(nc2c1C)C(O)=C3O,2.69% (inactive)
14,CCn1c(Cl)c(C=O)s/c1=N\S(=O)(=O)c1ccccc1,5.14% (inactive)
15,COc1ccc(NC(=O)CCS(=O)(=O)c2ccc3c(c2)CCCN3C(C)=O)cc1Cl,-0.45% (inactive)
16,CC(=O)Nc1cccc(OCc2ccc(S(=O)(=O)Cc3ccccc3)cc2)c1,-12.3% (inactive)
17,O=C(Nc1ccc(Cl)cc1)N1CCN(c2ccccc2)CC1,-0.29% (inactive)
18,COc1cccc(N2CCN(C(=O)NC3CCCCC3)CC2)c1,-5.07% (inactive)
19,CC(c1ccccc1)N1CC(C(=O)N2CCN(c3ccccc3)CC2)CC1=O (stereo unspecified),-1.56% (inactive)
20,CNC(=O)COC(=O)c1cc2c(s1)CCCC2,-3.54% (inactive)
21,COCCn1c(SCC(=O)c2[nH]c(C)c(C(C)=O)c2C)nc2ccccc21,3.37% (inactive)
22,O=C(NCC1CCCO1)c1nc2c(nnn2Cc2ccccc2Cl)c(=O)[nH]1 (stereo unspecified),-1.69% (inactive)
23,C/C(=N/NS(=O)(=O)c1ccc(C)cc1)[C@H]1C[C@@H]1c1ccccc1,1.42% (inactive)
24,Cc1ccc(O)c(CCc2ccccc2)n1,-3.57% (inactive)

row,SMILES,inhibition
1,Cc1ccc(OCC(=O)Nc2ccc3c(c2)OCO3)c(C)c1,7.84% (inactive)
2,O=C(Nc1cccc(Cl)c1)Nc1nnc(CSCCOc2ccc(Cl)cc2)s1,-7.81% (inactive)
3,CCCCOc1nc2ccccc2nc1C(C#N)S(=O)(=O)c1ccccc1 (stereo unspecified),3.84% (inactive)
4,Cc1cccc(OCCNC(=O)c2ncn[nH]2)c1,1.93% (inactive)
5,COc1ccc(OC)c(NC(=O)c2ccccc2NC(=O)c2ccco2)c1,4.28% (inactive)
6,COc1ccc(-n2c(SCC(=O)NCCCN3CCCC3=O)nnc2C(C)N2CCCCC2)cc1 (stereo unspecified),-0.73% (inactive)
7,COCC(C)n1c(C)cc(C(=O)CSc2nnc(Nc3ccccc3F)s2)c1C (stereo unspecified),1.64% (inactive)
8,O=C(NC1(C(F)(F)F)NC(=O)N(c2ccc(F)cc2)C1=O)c1cccs1 (stereo unspecified),-0.58% (inactive)
9,CCOc1nc2c(c(=O)n(C)c(=O)n2C)n1Cc1ccccc1Cl,1.39% (inactive)
10,COc1cc(/C=C(\C#N)c2nc3ccccc3[nH]2)cc(OC)c1O,4.95% (inactive)
11,Cc1ccc(-n2c(N)c(C(=O)N3CCOCC3)sc2=S)cc1,-2.93% (inactive)
12,CCC1(C)Cc2c(C#N)c(N)n(-c3ccccc3)c(=S)c2CO1 (stereo unspecified),6.07% (inactive)
13,Cc1cc(C(=O)O)ccc1-c1ccc(/C=C2\NC(=O)N(Cc3ccc(F)cc3)C2=O)o1,13.9% (active)
14,O=C(CN1C(=O)NC2(CCCC2)C1=O)Nc1cccc(-c2nnc3n2CCCCC3)c1,-0.57% (inactive)
15,CCNc1cc(Nc2c(C)n(C)n(-c3ccccc3)c2=O)c([N+](=O)[O-])c2nonc12,2.95% (inactive)
16,CCC(=O)Nc1cccc(C2=NOC3(C2)C[C@@H](C(N)=O)N(C(=O)C(c2ccccc2)c2ccccc2)C3)c1 (stereo partly specified),7.01% (inactive)
17,COc1ccc(C2CC(c3ccc(OC)cc3)n3nc(N)nc3N2)cc1 (stereo unspecified),1.16% (inactive)
18,CC(C)OC(=O)CSc1nc(N)c(C#N)c(-c2ccco2)c1C#N,-3.1% (inactive)
19,COc1ccc(Nc2ccc(Cl)cc2)c(C(=O)O)c1,11.1% (inactive)
20,COc1ccc(CNC(=O)COC(=O)c2c[nH]c(=O)[nH]c2=O)cc1OC,-0.09% (inactive)
21,Cc1ccc(N2C(=O)c3ccccc3C2C(=O)c2ccc(C)c(C)c2O)cc1 (stereo unspecified),-5.61% (inactive)
22,CCN1CCN(c2cc(C)c3cc(NC(=O)c4ccccc4F)ccc3n2)CC1,-4.15% (inactive)
23,Cc1cc(/C=C2\SC(=S)NC2=O)c(C)n1C,5.92% (inactive)
24,COC(=O)c1ccc(S(=O)(=O)N2CCCCCC2)n1C,12.8% (active)

row,SMILES,inhibition
1,O=C(c1cccc(Cl)c1)N1CCN(Cc2c[nH]c3ccccc23)CC1,7.63% (inactive)
2,Cn1cccc1/C=C1/C(=O)NC(=O)N(Cc2ccccc2)C1=O,-0.82% (inactive)
3,COc1ccccc1NS(=O)(=O)c1cc(NC(=O)c2sccc2C)ccc1N1CCCC1,0.4% (inactive)
4,Cc1ccc(OCc2ccc(C(=O)Nc3nc4ccccc4n3C)o2)c([N+](=O)[O-])c1,2.65% (inactive)
5,Cc1ccc(N2C(=O)c3cccc4c(C(=O)O)ccc(c34)C2=O)cc1,-2.11% (inactive)
6,Cc1nn(C)cc1/C=C1\SC(=S)NC1=O,4.22% (inactive)
7,CCn1ncc2c(OCc3ccc(C#N)cc3)cc(C)nc21,13% (active)
8,Oc1c(Cl)cc(Cl)cc1Sc1cc(Cl)cc(Cl)c1O,13.1% (active)
9,COc1cc(/C=N/Nc2nc3ccccc3s2)cc([N+](=O)[O-])c1O,13.2% (active)
10,O=C(OCC(=O)N1CCN(C(=O)c2ccco2)CC1)c1cn(-c2ccccc2)nc1-c1ccccc1,9.88% (inactive)
11,COC(=O)CCN(C(=O)c1ccc([N+](=O)[O-])cc1)c1ccccn1,13.6% (active)
12,Cc1ccc(-c2nc(SCC(=O)NCC3CCCO3)c(-c3ccc(C)cc3)[nH]2)cc1 (stereo unspecified),-0.94% (inactive)
13,Cn1ccnc1Sc1cc(NCCCO)c([N+](=O)[O-])c2nonc12,3.47% (inactive)
14,CCOC(=O)C1=C(C)C(c2ccc(OC)cc2)NC(=O)N1 (stereo unspecified),-6.08% (inactive)
15,Cc1noc(NS(=O)(=O)c2ccc(N/C=C\C(=O)c3ccccc3)cc2)c1C,1.37% (inactive)
16,Cc1ccccc1-n1c(-c2ccoc2C)n[nH]c1=S,5.31% (inactive)
17,COC(=O)c1cc(O)cc(OC)c1C(=O)c1c(O)cc(C)cc1O,0% (inactive)
18,O=[N+]([O-])c1cc(S(=O)(=O)N2CCCC2)ccc1N/N=C/c1cccnc1,-1.08% (inactive)
19,Cc1ccc(Nc2c(-c3ccc(N4CCOCC4)cc3)nc3cnccn23)cc1,-2.79% (inactive)
20,O=C(N/N=C\c1ccccn1)C1c2ccccc2Oc2ccccc21,-4.47% (inactive)
21,COC(=O)c1ccc(S(=O)(=O)NCc2ccccn2)n1C,-0.35% (inactive)
22,CCS(=O)(=O)N1CCC(C(=O)N2CCN(Cc3ccccc3)CC2)CC1,-4.26% (inactive)
23,COc1ccc(NC(=O)C2=C(C)Nc3nc(CCCO)nn3C2c2ccc(OC)c(OC)c2)cc1 (stereo unspecified),6.23% (inactive)
24,O=c1c(C(c2ccc(Cl)cc2)c2c(O)nc3n(c2=O)CCS3)c(O)nc2n1CCS2,9.88% (inactive)

row,SMILES,inhibition
1,CC(C)CNC(CC(=O)Nc1cccc([N+](=O)[O-])c1)C(=O)O (stereo unspecified),0.89% (inactive)
2,c1ccc2oc(NC3=NCN(C4CCCCC4)CN3)nc2c1,0.06% (inactive)
3,O=C1CCCC(O)=C1N=Nc1ccc(C(=O)O)cc1,13.3% (active)
4,COc1cccc2c1NC(C(=O)O)C1CC=CC21 (stereo unspecified),60.8% (active)
5,CCn1c(C)nc2cc(C(=O)N/N=C/c3ccc(O)c(O)c3O)ccc21,12.9% (active)
6,CN(C)S(=O)(=O)c1cccc(NC(=S)N/N=C/c2cc(Br)ccc2O)c1,-0.84% (inactive)
7,CCN(CC)CCC(C)OC(c1ccccc1)c1ccccc1 (stereo unspecified),-5.59% (inactive)
8,Cn1cc(/C=N/NC(=O)c2cc3cc(Br)ccc3o2)c2ccccc21,-2.19% (inactive)
9,O=C(O)/C=C/C(=O)Nc1ccc2nccnc2c1,0.78% (inactive)
10,COc1ccc(/C=N/NC(=O)c2ccc(Cl)c(S(N)(=O)=O)c2)cc1OCC(N)=O,2.57% (inactive)
11,O=C1CCC(=O)N1CNc1ccc(Oc2ccccc2)cc1,4.2% (inactive)
12,CCOC(=O)N1CCN(c2c(NCc3ccc(N(C)C)cc3)c(=O)c2=O)CC1,-1.67% (inactive)
13,COc1ccc(N2CC(C(=O)Nc3ccc4c(c3)OCO4)CC2=O)cc1 (stereo unspecified),-2.39% (inactive)
14,Cc1cccc(-n2c(C)cc(/C=C3/C(=N)N4C(c5ccccc5)=CSC4=NC3=O)c2C)c1,1.75% (inactive)
15,CCC(C)(NC(=O)CNC(C)=O)C(=O)NC1CCCCC1 (stereo unspecified),17.3% (active)
16,O=C(c1ccc2c(c1)OCCO2)N1CCN(Cc2ccccc2)CC1,0.55% (inactive)
17,Cc1c(N=C2C=C(Br)C(=O)C(Br)=C2)c(=O)n(-c2ccccc2)n1C,14.5% (active)
18,O=C(CCc1nc2ccccc2c(=O)[nH]1)OCc1ccc(Cl)cc1Cl,-1.63% (inactive)
19,COC(C(=O)NCc1ccc(C)cc1)c1ccccc1 (stereo unspecified),-0.55% (inactive)
20,CCn1c(-c2ccccc2)ccc(C#N)c1=O,14.1% (active)
21,O=C1c2cccnc2C(=O)N1C1CCCCC1,6.11% (inactive)
22,CCc1ccc(CN(C)CCc2ccccn2)cc1,1.82% (inactive)
23,O=C(N1CCN(Cc2ccc3c(c2)OCO3)CC1)C12CC3CC(CC(C3)C1)C2,3.26% (inactive)
24,CCOC(=O)C1(C)C=C(Nc2ccc(NC(C)=O)cc2)C(=O)N1c1ccc(NC(C)=O)cc1 (stereo unspecified),14.8% (active)

# Reference: PubChem BioAssay AID1376 (SRMLSC, 2008)
